Test in all cases: yeast three-hybrid, YBZ-1, SC-Leu-His + 0.5 mM 3-AT, 4 days
What all share (conditions): tags: N-Gal4 AD-HA kept; label: inside an RPR1-promoter hybrid RNA with tandem MS2 sites; ssRNA

The target of assay [1] is PUM1 PUF domain R1-YVK (Homo sapiens, UniProt Q14671 828-1176, S863Y;R864V;Q867K). In outline: (§1)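 The interaction score is the logarithmic change in variant frequency from input to selection. It uses log2, with a pseudocount of 1 for absent variants, and frequencies came from PCR-amplified, Illumina-sequenced repeat regions. The libraries were Pumilio-1 PUF domains randomized at the three base-contacting residues per repeat, co-expressed with matching RNA elements in strain YBZ-1 (LexA–MS2 coat fusion, HIS3 reporter). Plating lasted four days on SC-Leu (input) or SC-Leu-His + 0.5 mM 3-AT (selection).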

For assay [2], the target named is PUM1 PUF domain R5-HRR (Homo sapiens, UniProt Q14671 828-1176, C1007H;Q1011R). The essentials: as §1
Assay [3] concerns the target PUM1 PUF domain R5-KRV (Homo sapiens, UniProt Q14671 828-1176, C1007K;Q1011V). In outline: as §1
In assay [4] the target is PUM1 PUF domain R7-RGG (Homo sapiens, UniProt Q14671 828-1176, S1079R;N1080G;E1083G). The essentials:
as §1

Assay [5] deals with T1, PUM1 PUF domain R6-TFA (Homo sapiens, UniProt Q14671 828-1176, N1043T;Y1044F;Q1047A).
T1 sequence: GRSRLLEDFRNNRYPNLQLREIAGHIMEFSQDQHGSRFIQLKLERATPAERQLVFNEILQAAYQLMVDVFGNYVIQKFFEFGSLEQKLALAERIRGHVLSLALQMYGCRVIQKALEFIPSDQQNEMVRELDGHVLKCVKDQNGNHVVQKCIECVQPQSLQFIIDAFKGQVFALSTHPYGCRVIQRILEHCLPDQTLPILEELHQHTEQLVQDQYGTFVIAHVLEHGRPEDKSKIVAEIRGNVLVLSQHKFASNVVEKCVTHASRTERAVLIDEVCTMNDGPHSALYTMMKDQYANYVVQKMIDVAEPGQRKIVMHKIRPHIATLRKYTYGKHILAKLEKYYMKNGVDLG
The essentials:
as §1

For assay [6], the target named is PUM1 PUF domain R4-RHL (Homo sapiens, UniProt Q14671 828-1176, N971R;Q975L). The essentials:
as §1

The target of assay [7] is PUM1 PUF domain R3-IYD (Homo sapiens, UniProt Q14671 828-1176, C935I;R936Y;Q939D). In outline: as §1
For assay [8], the target named is PUM1 PUF domain R3-RCW (Homo sapiens, UniProt Q14671 828-1176, C935R;R936C;Q939W). In outline: as §1
Assay [9] concerns the target PUM1 PUF domain R1-RRN (Homo sapiens, UniProt Q14671 828-1176, S863R;Q867N). In outline: as §1
Assay [10] concerns the target PUM1 PUF domain R8-KHC (Homo sapiens, UniProt Q14671 828-1176, N1122K;Y1123H;Q1126C). The essentials: as §1

“GGCUAGAACUAGUGGAUCCCCCGGCGCCCGGCGGCUCGAGCCCGGGUAAGUGUAAAUUGUCUGCAUGCCGCCGGGCGCCAUGCCUGCAGGUCGACUCUAGAAAACAUG”: the binding signal in assay [1] was 2.55 log2 enrichment (interaction score).

On to “GGCUAGAACUAGUGGAUCCCCCGGCGCCCGGCGGCUCGAGCCCGGGUAAGUGUCAAUAGUCUGCAUGCCGCCGGGCGCCAUGCCUGCAGGUCGACUCUAGAAAACAUG”, for which the binding signal in assay [2] was 2.4 log2 enrichment (interaction score); in assay [3] it was 4.1 log2 enrichment (interaction score). Take “GGCUAGAACUAGUGGAUCCCCCGGCGCCCGGCGGCUCGAGCCCGGGUAAGUCUAAAUAGUCUGCAUGCCGCCGGGCGCCAUGCCUGCAGGUCGACUCUAGAAAACAUG”: in assay [4], the binding signal is 1.37 log2 enrichment (interaction score).

For the sequence “GGCUAGAACUAGUGGAUCCCCCGGCGCCCGGCGGCUCGAGCCCGGGUAAGUGUAAAUAGUCUGCAUGCCGCCGGGCGCCAUGCCUGCAGGUCGACUCUAGAAAACAUG”, the binding signal in [2] was 1.38 log2 enrichment (interaction score); in [5], 3.93 log2 enrichment (interaction score); in [6] it was 3.62 log2 enrichment (interaction score); in assay [7] it was 3.08 log2 enrichment (interaction score).

For “GGCUAGAACUAGUGGAUCCCCCGGCGCCCGGCGGCUCGAGCCCGGGUAAGUGUAAGUAGUCUGCAUGCCGCCGGGCGCCAUGCCUGCAGGUCGACUCUAGAAAACAUG”, the binding signal in assay [8] is 3 log2 enrichment (interaction score). For the sequence “GGCUAGAACUAGUGGAUCCCCCGGCGCCCGGCGGCUCGAGCCCGGGUAAGUGUAAAUGGUCUGCAUGCCGCCGGGCGCCAUGCCUGCAGGUCGACUCUAGAAAACAUG”, the binding signal in assay [9] was 2.89 log2 enrichment (interaction score). Turning to “GGCUAGAACUAGUGGAUCCCCCGGCGCCCGGCGGCUCGAGCCCGGGUAAGCGUAAAUAGUCUGCAUGCCGCCGGGCGCCAUGCCUGCAGGUCGACUCUAGAAAACAUG”, in assay [10], the binding signal was 5.19 log2 enrichment (interaction score). With “GGCUAGAACUAGUGGAUCCCCCGGCGCCCGGCGGCUCGAGCCCGGGUAAGUUUAAAUAGUCUGCAUGCCGCCGGGCGCCAUGCCUGCAGGUCGACUCUAGAAAACAUG”, the binding signal in assay [4] was 3.65 log2 enrichment (interaction score).

As for “GGCUAGAACUAGUGGAUCCCCCGGCGCCCGGCGGCUCGAGCCCGGGUAAGUGUUAAUAGUCUGCAUGCCGCCGGGCGCCAUGCCUGCAGGUCGACUCUAGAAAACAUG”, the binding signal in assay [2] is 4.62 log2 enrichment (interaction score). Take “GGCUAGAACUAGUGGAUCCCCCGGCGCCCGGCGGCUCGAGCCCGGGUAAGUGUAAAUCGUCUGCAUGCCGCCGGGCGCCAUGCCUGCAGGUCGACUCUAGAAAACAUG”: the binding signal was 5.26 log2 enrichment (interaction score) in assay [9] and 1.62 log2 enrichment (interaction score) in [1]. On to “GGCUAGAACUAGUGGAUCCCCCGGCGCCCGGCGGCUCGAGCCCGGGUAAGUGUAAUUAGUCUGCAUGCCGCCGGGCGCCAUGCCUGCAGGUCGACUCUAGAAAACAUG”, for which the values for the binding signal in assay [8] and in assay [7] were 3.79 log2 enrichment (interaction score) and 2.12 log2 enrichment (interaction score), respectively.
